Where “and” joins values, the source holds several entries; their conditions need not be identical. Equal entries are not always repeated. Records with an inconclusive call do not appear. Calls of active or inactive are those of the source. Unless noted, calls follow the shape of the dose curve; as a rule, active = well fitted curve in the direction sought with a large enough effect; inconclusive = small, poorly fitted or top-dose-only effect, or another doubt; inactive = no such curve, though single readings can be large; an effect the other way counts as inactive or inconclusive.
What was measured:
[1] = target: 3',5'-cyclic-AMP phosphodiesterase 4B (Homo sapiens) (UniProt Q07343); assay: qHTS Assay for Inhibitors of PDE-IV (AID 607; active = well fitted activation curve with a large enough effect in the main read-out, with a control signal flat, not every such curve was filed as active; also: % of control where 0% means no effect); conditions: HEK293 ACTOne CNG channel cells, membrane potential fluorescence; series mostly up to 22.9 µM
In short: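 Cell-based read-out of cAMP via a modified cyclic nucleotide-gated channel and membrane potential dye (535/590 nm) in HEK293 cells expressing PDE4 endogenously. Compounds tested up to 22.9 uM final; 100 uM RO 20-1724 reference.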

[2] = Cell Viability - Mesenchymal (AID 546); conditions: mesenchymal cells viability, qHTS; series mostly up to 91.7 µM;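 also: cells exposed to compound for 40 hours before reading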
In short: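 CellTiter-Glo luminescence (intracellular ATP, 20 min room temperature) after 40 hr compound exposure at 37 °C of 1000 glomerulus-derived human kidney mesenchymal cells/well; AC50 values obtained by fitting qHTS concentration-response data to the Hill equation.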

[3] = Cellular Toxicity (caspase-3) HepG2 (AID 654); conditions: HepG2 caspase-3 activation, luminescence; series mostly up to 92.2 µM; also: potency is read from the fitted curve at half-maximal effect;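 as to caspase-3 activation: cells exposed to compound for 16 hours before reading; 0% = DMSO alone and 100% = caspase signal from 100 µM tamoxifen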
In short: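 Luminescent Caspase-Glo 3/7 readout after 16 hr compound exposure of human hepatocellular carcinoma HepG2 cells at 37 °C; qHTS concentration-response, normalized DMSO = 0%, 100 uM tamoxifen = 100%; AC50 by standard Hill equation.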

[4] = Cellular Toxicity (caspase-3) Jurkat (AID 655); conditions: Jurkat caspase-3 activation, luminescence; caspase-3 activation: at 92.2 µM (top of the series), DMSO = 0%, tamoxifen = 100%;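 also: cells exposed to compound for 16 h at 37 °C before reading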; also: potency is read from the fitted curve at half-maximal effect
In short: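 qHTS in human Jurkat T-cell leukemia line: 16 hr compound treatment at 37 °C, caspase-3/7 activity measured by Caspase-Glo luminescence. AC50 derived from Hill equation.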

[5] = Cellular Toxicity (caspase-3) HUV-EC-C (AID 656); conditions: HUV-EC-C cells, caspase-3 activation (apoptosis), vehicle = 0, 100 µM tamoxifen = 100%; series mostly up to 92.2 µM
In short: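 Concentration-dependent caspase 3/7 induction was assessed in HUV-EC-C cells exposed for 16 hours. Data scaled between DMSO and tamoxifen (100 uM) controls.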

[6] = Cellular Toxicity (caspase-3) SHSY5Y (AID 657); conditions: SH-SY5Y caspase-3 activation; series mostly up to 91.7 µM;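 also: cells exposed to compound for 16 hours at 37 °C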; also: potency is read from the fitted curve at half-maximal effect
In short: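 Readout: caspase-cleaved peptide-aminoluciferin substrate driving luciferase light in SH-SY5Y neuroblastoma cells after 16 h treatment. Response normalized to DMSO and 10 uM staurosporine controls.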

[7] = Cellular Toxicity (caspase-3) BJ (AID 658); conditions: BJ fibroblasts, luminescence, normalized: DMSO 0%, staurosporine 100%; series mostly up to 91.7 µM
In short: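 Caspase-Glo 3/7 luminescence, read 1 hr after reagent at room temperature, in normal BJ fibroblasts exposed 16 hours at 37 °C. AC50 values from Hill-equation concentration-response, scaled between DMSO basal and 10 uM staurosporine as 100%.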

[8] = Cellular Toxicity (caspase-3) MRC-5 (AID 659); conditions: MRC-5 cells, luminescence, normalized: DMSO 0%, 10 µM staurosporine 100%; series mostly up to 91.7 µM
In short: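 Luminescent Caspase-Glo 3/7 read-out (1 h, room temperature) after a 16 h, 37 °C compound exposure of MRC-5 lung fibroblasts at 1500 cells/well. Concentration-response AC50 from Hill equation; 0% DMSO, 100% 10 uM staurosporine.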

[9] = Cellular Toxicity (caspase-3) SK-N-SH (AID 661); conditions: SK-N-SH caspase-3 activation, qHTS, DMSO as zero, staurosporine as full; series mostly up to 91.7 µM
In short: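 Luminescent Caspase-Glo 3/7 read-out after 16 hr compound exposure of SK-N-SH neuroblastoma cells at 37 °C. Signal increase normalized to DMSO (basal) and 10 uM staurosporine (100%); AC50 from Hill equation fits of qHTS concentration-response data.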

[10] = Cellular Toxicity (caspase-3) Mesangial (AID 660); conditions: mesangial cells, normalized: DMSO 0%, 100 µM tamoxifen 100%; series mostly up to 91.7 µM;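 also: combined caspase 3 and 7 activity read by Caspase-Glo luminescence; cells exposed to compound for 16 h before the caspase read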
In short: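 Luminescent Caspase-Glo 3/7 readout (aminoluciferin substrate cleavage, 20 min RT) after 16 h compound exposure at 37 °C of normal human mesangial cells. Signal increase normalized between DMSO basal and 100 uM tamoxifen; Hill-equation AC50.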

3',5'-cyclic-AMP phosphodiesterase 4B (Homo sapiens), sequence (Q07343 whole entry, looked up): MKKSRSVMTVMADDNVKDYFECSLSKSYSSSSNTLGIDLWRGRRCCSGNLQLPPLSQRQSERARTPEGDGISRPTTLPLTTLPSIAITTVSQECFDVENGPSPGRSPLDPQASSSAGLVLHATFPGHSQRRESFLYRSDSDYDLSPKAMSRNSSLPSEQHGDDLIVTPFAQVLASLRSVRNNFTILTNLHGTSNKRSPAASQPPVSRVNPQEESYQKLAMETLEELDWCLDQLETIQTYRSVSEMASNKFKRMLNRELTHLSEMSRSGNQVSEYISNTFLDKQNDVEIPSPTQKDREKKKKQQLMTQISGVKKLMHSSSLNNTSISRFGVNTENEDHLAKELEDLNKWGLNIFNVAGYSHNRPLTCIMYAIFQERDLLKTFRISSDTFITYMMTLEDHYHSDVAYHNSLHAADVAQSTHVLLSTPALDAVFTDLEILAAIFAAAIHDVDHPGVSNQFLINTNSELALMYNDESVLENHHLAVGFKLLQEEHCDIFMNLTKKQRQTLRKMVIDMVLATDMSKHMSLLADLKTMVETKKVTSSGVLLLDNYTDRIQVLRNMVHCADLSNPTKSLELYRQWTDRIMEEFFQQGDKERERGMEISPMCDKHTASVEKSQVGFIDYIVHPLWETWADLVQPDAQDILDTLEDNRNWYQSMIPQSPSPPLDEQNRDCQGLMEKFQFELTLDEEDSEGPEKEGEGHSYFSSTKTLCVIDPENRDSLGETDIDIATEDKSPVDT

O=[N+]([O-])c1cc([As](=O)(O)O)ccc1O
inactive: outcome [1]

NCC1(CC(=O)O)CCCCC1
inactive: outcome [1]

C#CCN(C)[C@H](C)Cc1ccccc1
inactive: outcome [1]

Oc1cccc2cccnc12
inactive: outcome [2] | outcome [1] | Potency [3] | caspase-3 activation [4] 7.85% and 22.6% | outcome [5] | Potency [6] | outcome [7] | outcome [8] | outcome [9]

CCOP(=S)(OCC)Oc1cc(C)nc(C(C)C)n1
inactive: outcome [2] | Potency [3] | caspase-3 activation [4] 1.42% | outcome [5] | Potency [6] | outcome [7] | outcome [8] | outcome [10] | outcome [9]

c1ccc(C2CC2)c(OCC2=NCCN2)c1
inactive: outcome [1]

CCn1cc(C(=O)O)c(=O)c2ccc(C)nc21
inactive: outcome [1]

NN=C(N)N
inactive: outcome [1]

N[C@@H](Cc1ccc(N(CCCl)CCCl)cc1)C(=O)O
active: Potency [3] 31.6 µM | Potency [4] 25.1 µM | Potency [6] 2.51 µM
inactive: outcome [5] | outcome [7] | outcome [8]

OCCOc1ccccc1
inactive: outcome [2] | Potency [3] | caspase-3 activation [4] -1.54% | outcome [5] | Potency [6] | outcome [7] | outcome [8] | outcome [10] | outcome [9]

O=c1[nH]c2ccccc2n1CCCN1CCC(n2c(=O)[nH]c3cc(Cl)ccc32)CC1
inactive: outcome [1]

CCCN1CCC[C@@H]2Cc3nc(N)ncc3C[C@H]21
inactive: outcome [1]

COC1(CS(=O)c2ccccc2)CCN(CCc2c[nH]c3ccc(F)cc23)CC1 (stereo not given)
inactive: outcome [1]

Cc1ncc(CNC(=O)N(CCCl)N=O)c(N)n1
inactive: outcome [1]

c1ccc2c(c1)Nc1ccccc1S2
inactive: outcome [2] | Potency [3] | caspase-3 activation [4] 0.561% | outcome [5] | Potency [6] | outcome [7] | outcome [8] | outcome [10] | outcome [9]

Clc1cccc(N2CCNCC2)c1
inactive: outcome [1]

C=C(C)[C@H]1Cc2c(ccc3c2O[C@@H]2COc4cc(OC)c(OC)cc4[C@@H]2C3=O)O1
inactive: outcome [1]

C[C@]12C/C(=C/O)C(=O)C[C@@H]1CC[C@@H]1[C@@H]2CC[C@@]2(C)[C@H]1CC[C@]2(C)O
inactive: outcome [2] | caspase-3 activation [4] 15% | outcome [5] | Potency [6] | outcome [7] | outcome [8] | outcome [10] | outcome [9]

Oc1ccccc1-c1ccccc1
inactive: outcome [2] | Potency [3] | outcome [5] | Potency [6] | outcome [7] | outcome [8] | outcome [10] | outcome [9]
active: caspase-3 activation [4] 82.5%

O=c1[nH]c2ccccc2n1C1CCN(CCCC(c2ccc(F)cc2)c2ccc(F)cc2)CC1
inactive: outcome [1]

CNCC(O)c1ccc(O)cc1 (stereo not given)
inactive: outcome [2] | Potency [3] | caspase-3 activation [4] 2.25% | outcome [5] | Potency [6] | outcome [7] | outcome [8] | outcome [10] | outcome [9]

O=P1(NCCCl)OCCCN1CCCl (stereo not given)
inactive: outcome [1]

Fc1ccc(C(OCCN2CCN(CCCc3ccccc3)CC2)c2ccc(F)cc2)cc1
inactive: outcome [1]

Cc1cccc(C)c1NC1=NCCCS1
inactive: outcome [1]

Clc1ccc(COC(Cn2ccnc2)c2ccc(Cl)cc2Cl)cc1 (stereo not given)
inactive: Potency [6] | outcome [7] | outcome [8] | outcome [10] | outcome [9]
active: caspase-3 activation [4] 99.7%

Oc1ccc(Cl)cc1Cc1ccccc1
inactive: outcome [2] | Potency [3] | caspase-3 activation [4] 18.5% | outcome [5] | Potency [6] | outcome [7] | outcome [8] | outcome [10] | outcome [9]

CCN(CC)C(=O)N[C@@H]1C=C2c3cccc4[nH]cc(c34)C[C@@H]2N(C)C1
inactive: outcome [1]

Nc1ccncc1
inactive: outcome [1]

COc1ccccc1N1CCNCC1
inactive: outcome [1]

NP(N)(=O)NC(=O)c1ccc(F)cc1
inactive: outcome [1]

CCCN1CCC[C@@H]2Cc3[nH]ncc3C[C@H]21
inactive: outcome [1]

CCCC(C)(COC(N)=O)COC(=O)NC(C)C (stereo not given)
inactive: outcome [2] | Potency [3] | caspase-3 activation [4] 1.39% | outcome [5] | Potency [6] | outcome [7] | outcome [8] | outcome [10] | outcome [9]

NCC(O)c1ccc(O)cc1 (stereo not given)
inactive: outcome [2] | Potency [3] | caspase-3 activation [4] -0.0147% | outcome [5] | Potency [6] | outcome [7] | outcome [8] | outcome [10] | outcome [9]

N#CC(C#N)=Cc1ccc(O)c(O)c1
inactive: outcome [1]

N[C@@H]1C[C@H]1c1ccccc1
inactive: outcome [1]

Cc1ccc(S(=O)(=O)N[C@@H](CCCCN)C(=O)CCl)cc1
inactive: outcome [1]
